Inconclusive results are not listed. Entries that show only a call come without a potency. Calls of active or inactive are those of the source. Calls follow the shape of the dose curve; as a rule, active = well fitted inhibition curve with a large enough effect; inconclusive = small, poorly fitted or top-dose-only effect; inactive = no such curve, though single readings can be large or run the other way.
test: Primary qHTS for inhibitors of La Crosse Virus (LACV) - induced cell death in SH-SY5Y cells (AID 1508616); details: SH-SY5Y LACV cytopathicity rescue, ATP luminescence, 6 d; series mostly up to 9.63 µM;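 also: top concentration of the series differs between compounds; higher means more rescue of cells from virus-induced death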
Text: Assay Provider: Karin Peterson Ph.D.
National Institute of Allergy and Infection Diseases, National Institute of Health
La Crosse Virus (LACV) is a California serogroup mosquito-borne arbovirus, family Peribunyaviridae, which is an endemic pathogen in North America and can induce a rare, life-threatening neurological disease in children. LACV was first isolated in the early 1960s, from a summer "rural encephalitis" case in La Crosse, Wisconsin, USA. Since then, LACV encephalitis cases have been found in more than twenty states, with most cases in the Mississippi and Ohio River basins. The life cycle of LACV is maintained between the vector, the eastern tree-hole mosquito Aedes triseriatus, and vertebrate hosts including eastern gray squirrels (Sciurus carolinensis) and chipmunks (Tamiasstriatus grinseus). […] Most LACV infections in humans are asymptomatic or induce mild clinical symptoms of fever, headache, lethargy and vomiting. However, in some cases LACV can cause severe neuroinvasive disease, including encephalitis, meningitis, and meningoencephalitis, requiring hospitalization. To date, there is neither a licensed vaccine nor a Food and Drug Administration (FDA) approved antiviral therapy available to prevent or treat LACV encephalitis. The primary treatment for viral encephalitis is palliative care due to the lack of therapeutics. In the current study, we conducted a screen of 4,096 FDA approved and bioactive small molecules against LACV, by screening for rescue of LACV-induced cell death in SH-SY5Y cells.
LACV-induced cytopathicity assay
SEQUENCE No. (1,2, 3, etc.); […] (e.g., Cells, Incubation, Reagent, etc.); VALUE and DESCRIPTION.
1. Reagent; 2 uL; Cell solution.
3. Compounds; 23nL; Compound library
4. Reagent; 12 uL; LACV virus
6. Reagent; 24 uL; ATPLite (PerkinElmer)
7. Time; 5 min; Room temperature
8. Detection; Luminescence; View
NOTES (numbers refer to sequence above)
1. Seed 6000 SH-SY5Y cells (ATCC CRL-2266) in 2 microL/well media (DMEM/F12 10% FBS, 1x L-Glutamine, 1x Pyruvate, 1x NEAA, 1x Pen/Strep) in 384-well assay plates (tissue culture treated, white, solid bottom).
2. Incubate at 37 degrees C with 5% CO2 for 24 hr.
3. Dispense 23 nL/well compounds in DMSO via pin transfer.
4. Dispense 12 microL/well of LACV (LACV/human/1978) in media at 0.01 MOI.
5. Incubate at for 6 days at 37C 5% CO2
6. Dispense 24 microL/well of ATPLite 1step Luminescence assay system (PerkinElmer).
7. Incubate for 5 min at room temperature.
8. Read luminescence signal (Viewlux plate reader, PerkinElmer). Data was normalized with DMSO control wells containing LACV as 0%, and DMSO control wells without virus as 100%.

Row | Structure (SMILES) | Potency
1 | NS(=O)(=O)c1cccc2c1c([N+](=O)[O-])cc1nc(O)c(O)nc12 | inactive
2 | Cc1ccccc1/C=C/C1=NCCN1 | inactive
3 | CC[C@H](NC(=O)c1c(C)c(-c2ccccc2)nc2ccccc12)c1ccccc1 | inactive
4 | COc1cc(/C=C(\C#N)C(=O)c2ccc(O)c(O)c2)cc(I)c1O | inactive
5 | O=C(O)c1cc2cc(F)ccc2[nH]1 | inactive
6 | CC(N)=NCCCC[C@@H](N)C(=O)O | inactive
7 | NC(N)=NC(N)=Nc1cccc(Cl)c1 | inactive
8 | Clc1nccc2c1ccc1ccccc12 | inactive
9 | NCC(O)c1ccc(O)c(O)c1 (stereo not given) | inactive
10 | COC(=O)C1=C(C)NC(C)=C([N+](=O)[O-])C1c1ccccc1C(F)(F)F (stereo not given) | inactive
11 | Cn1cc(C(=O)OCC2CCN(CCNS(C)(=O)=O)CC2)c2ccccc21 | inactive
12 | NCCC1CCCC(CCN)N1 (stereo not given) | inactive
13 | Cn1c(=O)[nH]c2ncn(C)c2c1=O | inactive
14 | O=c1ccc2c(OCCCCc3ccccc3)c3ccoc3cc2o1 | inactive
15 | C[C@H]1CC2C3CCC4=CC(=O)C=C[C@]4(C)[C@@]3(Cl)[C@@H](O)C[C@]2(C)[C@@]1(O)C(=O)CO (stereo not given in full) | inactive
16 | CC(=O)NCCc1c[nH]c2ccc(O)cc12 | inactive
17 | CCCN(CCc1ccccc1)C1CCc2c(O)cccc2C1 (stereo not given) | inactive
18 | CC(C)[C@@H]1CC[C@@H](C)C[C@@H]1P(=O)(c1ccccc1)c1ccccc1 | inactive
19 | C=CCN1CCc2c(cc(O)c(O)c2Cl)C(c2ccccc2)C1 (stereo not given) | inactive
20 | COc1ccccc1N1CCN(CCCCNC(=O)c2ccc3ccccc3c2)CC1 | inactive

Row | Structure (SMILES) | Potency
21 | NC1(C(=O)O)CCc2cc(C(=O)O)ccc21 (stereo not given) | inactive
22 | CN1CCC2(CCN3CCc4c(oc5ccccc45)C3C2)N(C)C1=O (stereo not given) | inactive
23 | NC(Cc1cccc(-c2ccccc2CP(=O)(O)O)c1)C(=O)O (stereo not given) | inactive
24 | CN(C)CCCc1cc(C(=O)Nc2ccc(-c3ccncc3)cc2)ccc1O | inactive
25 | O=[N+]([O-])c1cccc2c(Br)[nH]nc12 | inactive
26 | O=C(O)c1ccccc1Nc1cccc(OCc2ccc3ccccc3n2)c1 | inactive
27 | CC1=C(C(=O)O)N2C(=O)[C@@H](NC(=O)C(N)C3=CCC=CC3)[C@H]2SC1 (stereo not given in full) | inactive
28 | c1ccc(C(NCc2cccnc2)(c2ccccc2)c2ccccc2)cc1 | inactive
29 | CN(C)C(=O)/N=N/C(=O)N(C)C | inactive
30 | c1ccc2c(c1)CC(N1CCN(c3cccc4c3OCCO4)CC1)C2 | inactive
31 | CC1=C(/C=C/C(C)=C/C=C/C(C)=C\C(=O)O)C(C)(C)CCC1 | inactive
32 | NOCC(=O)O | inactive
33 | CCCCCCC(=O)OC1CC(C)(C)NC(C)(C)C1 | inactive
34 | NC1(C(=O)O)CCCCC1 | inactive
35 | CNC(=O)c1cc2c(cn1)[nH]c1ccccc12 | inactive
36 | Oc1ccc(/C=C/c2ccc(/C=C/c3ccc(O)cc3)c(Br)c2)cc1 | inactive
37 | COC(=O)[C@H](NC(=O)c1cc(-c2ccccc2)nc2ccccc12)c1ccccc1 | inactive
38 | Oc1ccc(Cn2cc[nH]c2=S)cc1 | inactive
39 | O=C(O)C1=CCCN(CCON=C(c2ccccc2)c2ccccc2)C1 | inactive
40 | COc1cc2c(CCNC(C)=O)c[nH]c2cc1O | inactive
